Drawing on PubChem BioAssay (EPA / NIEHS), this text covers outcome and AC50 for 32 compounds.

The target of assay [1] is Bile acid receptor (Homo sapiens) (UniProt Q96RI1). Nature of the assay: ATG_FXR_TRANS: Attagene TRANS-FACTORIAL HepG2 Assay for Farnesoid X Receptor (FXR) (AID 2282979).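 Further: hits raise reporter mRNA above DMSO so AC50 marks FXR activation.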 Conditions: HepG2 Attagene TRANS FXR-GAL4 reporter transcription. The gist of the method: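 Chimeric FXR-GAL4 activity in transiently transfected human HepG2 liver cells is scored as induction of reporter mRNA after 24 h of dosing. Detection uses RT-PCR with fluorescent labelling and capillary electrophoresis, with DMSO serving as baseline.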
Chain of Bile acid receptor (Homo sapiens) (Q96RI1 whole entry, looked up, the tested form may be a part): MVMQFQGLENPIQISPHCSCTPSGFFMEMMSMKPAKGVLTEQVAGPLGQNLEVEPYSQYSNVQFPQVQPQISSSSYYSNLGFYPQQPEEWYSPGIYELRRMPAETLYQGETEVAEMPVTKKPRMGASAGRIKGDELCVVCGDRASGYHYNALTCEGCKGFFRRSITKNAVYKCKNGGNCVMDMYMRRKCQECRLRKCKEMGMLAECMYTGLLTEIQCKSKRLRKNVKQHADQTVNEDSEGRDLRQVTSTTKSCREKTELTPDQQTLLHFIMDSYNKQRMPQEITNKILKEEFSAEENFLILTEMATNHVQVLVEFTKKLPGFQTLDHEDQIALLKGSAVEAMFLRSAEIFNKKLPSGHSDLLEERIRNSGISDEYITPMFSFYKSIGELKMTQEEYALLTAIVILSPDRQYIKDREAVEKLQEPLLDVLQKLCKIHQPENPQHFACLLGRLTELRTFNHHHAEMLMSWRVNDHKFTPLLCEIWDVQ

The target of assay [2] is Oxysterols receptor LXR-alpha (Homo sapiens) (UniProt Q13133). Kind of assay: ATG_LXRa_TRANS: Attagene TRANS-FACTORIAL HepG2 Assay for human Liver X Receptor alpha (LXRa) (AID 2282980). To be noted: HepG2 Attagene TRANS reporter, LXRa transactivation. The gist of the method: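 Transient HepG2 transfectants, 24 h dosing, RT-PCR/CE mRNA reporter quantitation; gain-of-signal vs DMSO.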
Chain of Oxysterols receptor LXR-alpha (Homo sapiens) (Q13133 whole entry, looked up): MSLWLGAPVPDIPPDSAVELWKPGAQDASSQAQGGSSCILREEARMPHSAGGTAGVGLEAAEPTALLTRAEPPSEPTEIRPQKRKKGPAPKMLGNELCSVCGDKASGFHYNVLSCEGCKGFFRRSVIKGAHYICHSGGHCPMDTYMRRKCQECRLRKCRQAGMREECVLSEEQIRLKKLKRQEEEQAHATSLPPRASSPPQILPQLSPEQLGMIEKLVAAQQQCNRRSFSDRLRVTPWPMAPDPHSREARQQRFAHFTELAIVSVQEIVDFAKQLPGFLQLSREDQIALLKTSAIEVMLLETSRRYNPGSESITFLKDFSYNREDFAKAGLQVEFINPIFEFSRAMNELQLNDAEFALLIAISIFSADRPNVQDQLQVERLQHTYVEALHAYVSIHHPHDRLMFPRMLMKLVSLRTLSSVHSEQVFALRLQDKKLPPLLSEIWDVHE

Assay [3] concerns the target Hepatocyte nuclear factor 4-alpha (Homo sapiens) (UniProt P41235). Kind of assay: ATG_HNF4a_TRANS: Attagene TRANS-FACTORIAL HepG2 Assay for human Hepatocyte Nuclear Factor 4 alpha (HNF4a) (AID 2282982). To be noted: HepG2 HNF4a transactivation reporter, mRNA readout. A digest of the protocol:
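Gain-of-signal mRNA induction, relative to DMSO vehicle, was read after 24 h compound treatment of HepG2 cells bearing transfected GAL4-UAS reporters. Detection used RT-PCR, 6-FAM primer extension and capillary electrophoresis.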

A short description of assay [4]: ATG_M_06_TRANS: Attagene TRANS-FACTORIAL HepG2 Assay for M06 Transcription Factor (Internal Marker) (AID 2282983). Conditions: HepG2 Attagene TRANS M06 internal marker reporter. The gist of the method:
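Measured by capillary electrophoresis of fluorescently labelled RT-PCR products, this endpoint reflects reporter mRNA in HepG2 cells harbouring exogenous NR-GAL4 reporter constructs after 24 h exposure, with DMSO as baseline.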

In assay [5] the target is Transcriptional activator Myb (Homo sapiens) (UniProt P10242). Kind of assay: ATG_Myb_CIS: Attagene CIS-FACTORIAL HepG2 Assay for human Myeloblastosis (Myb) Proto-Oncogene Transcription Factor (AID 2282986; active means hit-call score of the fitted dose curve at least 0.9, where 1 is the maximum; inactive means score below 0.9). To be noted: HepG2 Attagene CIS-FACTORIAL Myb reporter transcription; actives raise or lower the signal. A digest of the protocol: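 HepG2, transient MRTU transfection (cis-element promoters, endogenous TF activity), 24 h compound exposure. Readout: reporter mRNA via RT-PCR, 6-FAM labeling, HpaI digest, capillary electrophoresis. Gain/loss fit vs DMSO.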
Chain of Transcriptional activator Myb (Homo sapiens) (P10242 whole entry, looked up): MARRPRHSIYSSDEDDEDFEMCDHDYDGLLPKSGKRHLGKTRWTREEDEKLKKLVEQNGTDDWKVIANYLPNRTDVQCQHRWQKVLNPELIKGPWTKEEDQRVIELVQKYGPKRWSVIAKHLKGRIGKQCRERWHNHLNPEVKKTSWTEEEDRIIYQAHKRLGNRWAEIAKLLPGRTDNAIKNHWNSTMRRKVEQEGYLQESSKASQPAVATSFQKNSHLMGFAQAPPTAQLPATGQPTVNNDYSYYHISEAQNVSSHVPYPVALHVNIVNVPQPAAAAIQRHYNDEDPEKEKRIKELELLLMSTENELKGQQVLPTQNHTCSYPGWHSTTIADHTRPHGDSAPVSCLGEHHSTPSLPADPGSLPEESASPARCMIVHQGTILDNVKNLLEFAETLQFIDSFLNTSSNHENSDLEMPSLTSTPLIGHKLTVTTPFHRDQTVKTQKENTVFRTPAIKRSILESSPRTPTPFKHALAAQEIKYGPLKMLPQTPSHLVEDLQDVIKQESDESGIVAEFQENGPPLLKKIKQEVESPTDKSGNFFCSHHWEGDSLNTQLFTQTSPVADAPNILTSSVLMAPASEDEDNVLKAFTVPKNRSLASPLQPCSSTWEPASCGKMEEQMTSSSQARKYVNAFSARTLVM

Assay [6] has as its target Nuclear respiratory factor 1 (Homo sapiens) (UniProt Q16656). Nature of the assay: ATG_NRF1_CIS: Attagene CIS-FACTORIAL HepG2 Assay for human Nuclear Respiratory Factor 1 (NRF1) Orphan Gene (AID 2282987; active means hit-call score of the fitted dose curve at least 0.9, where 1 is the maximum; inactive means score below 0.9). Conditions: HepG2 NRF1 cis-element reporter, Attagene multiplex; actives raise or lower the signal. The gist of the method: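 Endogenous NRF1-driven reporter transcription measured in transiently transfected human HepG2 liver cells. Readout: reporter mRNA by RT-PCR and capillary electrophoresis with fluorescence detection, 24 h post-dosing. Gain or loss of signal fitted relative to DMSO baseline.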

A short description of assay [7]: ATG_NFI_CIS: Attagene CIS-FACTORIAL HepG2 Assay for human Nuclear Factor I (NFI) (AID 2282989; active means hit-call score of the fitted dose curve at least 0.9, where 1 is the maximum; inactive means score below 0.9). Conditions: HepG2 cis-regulatory reporter, NFI response element transcription; actives raise or lower the signal. The gist of the method: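 HepG2 cells transiently transfected with cis-element-driven multiplexed reporter transcription units, dosed for 24 h. Reporter mRNA quantified by RT-PCR, fluorescent labelling, HpaI digestion and capillary electrophoresis; bidirectional fit versus DMSO baseline.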

A short description of assay [8]: ATG_M_32_TRANS: Attagene TRANS-FACTORIAL HepG2 Assay for M32 Transcription Factor (Internal Marker) (AID 2282984).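 Further: transcript level of a background control reporter unit measured by RT-PCR and capillary electrophoresis.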 To be noted: HepG2 Attagene TRANS M32 internal marker reporter. A digest of the protocol: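 Capillary electrophoresis of 6-FAM-labelled reporter fragments gives the signal; data fitted for gain over DMSO negative control. Source: HepG2 cells bearing transient multiple reporter transcription units, 24 h exposure.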

In assay [9] the target is Oxysterols receptor LXR-beta (Homo sapiens) (UniProt P55055). Kind of assay: ATG_LXRb_TRANS: Attagene TRANS-FACTORIAL HepG2 Assay for human Liver X Receptor beta (LXRb) (AID 2282981). To be noted: HepG2 Attagene TRANS GAL4-LXRb reporter, mRNA. The gist of the method:
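Gain-of-signal mRNA reporter endpoint, DMSO as negative control. Transiently transfected HepG2 cells carrying the NR-Gal4 chimera and GAL4-UAS reporter units were treated 24 h; transcripts quantified by RT-PCR and capillary electrophoresis fluorescence.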

Assay [10] addresses Nuclear receptor subfamily 4 group A member 2 (Homo sapiens) (UniProt P43354). Kind of assay: ATG_NURR1_TRANS: Attagene TRANS-FACTORIAL HepG2 Assay for human Nuclear Receptor Related Protein 1 (NURR1) (AID 2282985). Conditions: HepG2 Attagene TRANS reporter, mRNA readout. The gist of the method:
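HepG2 / transient MRTU transfection / 24 h compound exposure / RT-PCR + CE fluorescence of reporter mRNA / gain-of-signal vs DMSO.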

Records with an inconclusive call do not appear. The source made the active and inactive calls. How the source made its calls, unless noted: active means hit-call score of the fitted dose curve at least 0.9, where 1 is the maximum; inconclusive means response in the unintended direction; inactive means score below 0.9.

Chain of Nuclear respiratory factor 1 (Homo sapiens) (Q16656 whole entry, looked up): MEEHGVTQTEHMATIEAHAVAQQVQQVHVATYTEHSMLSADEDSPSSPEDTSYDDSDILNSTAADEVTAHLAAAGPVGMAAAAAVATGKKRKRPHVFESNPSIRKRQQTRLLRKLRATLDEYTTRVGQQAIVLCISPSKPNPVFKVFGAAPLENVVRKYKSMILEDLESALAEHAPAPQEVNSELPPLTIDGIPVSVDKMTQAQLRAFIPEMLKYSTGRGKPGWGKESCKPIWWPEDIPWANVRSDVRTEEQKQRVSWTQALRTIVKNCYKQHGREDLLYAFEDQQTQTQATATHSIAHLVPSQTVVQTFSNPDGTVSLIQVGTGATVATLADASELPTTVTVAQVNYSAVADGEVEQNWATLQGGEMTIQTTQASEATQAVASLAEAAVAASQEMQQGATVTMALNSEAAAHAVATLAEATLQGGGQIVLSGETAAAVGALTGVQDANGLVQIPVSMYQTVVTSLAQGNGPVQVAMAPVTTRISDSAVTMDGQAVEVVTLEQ
Chain of Hepatocyte nuclear factor 4-alpha (Homo sapiens) (P41235 whole entry, looked up, the tested form may be a part): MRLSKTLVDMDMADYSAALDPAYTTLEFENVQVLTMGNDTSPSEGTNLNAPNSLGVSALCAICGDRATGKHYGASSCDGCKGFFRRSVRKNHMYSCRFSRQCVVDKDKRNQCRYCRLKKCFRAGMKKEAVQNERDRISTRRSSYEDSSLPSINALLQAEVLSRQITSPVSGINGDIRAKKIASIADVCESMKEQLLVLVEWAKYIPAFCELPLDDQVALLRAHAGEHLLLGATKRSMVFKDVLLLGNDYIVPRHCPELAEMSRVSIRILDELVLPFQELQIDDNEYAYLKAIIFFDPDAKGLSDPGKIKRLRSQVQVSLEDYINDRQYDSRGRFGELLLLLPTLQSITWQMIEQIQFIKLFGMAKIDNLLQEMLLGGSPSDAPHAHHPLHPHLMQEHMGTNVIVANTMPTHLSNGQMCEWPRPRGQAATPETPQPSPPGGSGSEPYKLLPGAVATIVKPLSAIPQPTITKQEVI
Chain of Oxysterols receptor LXR-beta (Homo sapiens) (P55055 whole entry, looked up, the tested form may be a part): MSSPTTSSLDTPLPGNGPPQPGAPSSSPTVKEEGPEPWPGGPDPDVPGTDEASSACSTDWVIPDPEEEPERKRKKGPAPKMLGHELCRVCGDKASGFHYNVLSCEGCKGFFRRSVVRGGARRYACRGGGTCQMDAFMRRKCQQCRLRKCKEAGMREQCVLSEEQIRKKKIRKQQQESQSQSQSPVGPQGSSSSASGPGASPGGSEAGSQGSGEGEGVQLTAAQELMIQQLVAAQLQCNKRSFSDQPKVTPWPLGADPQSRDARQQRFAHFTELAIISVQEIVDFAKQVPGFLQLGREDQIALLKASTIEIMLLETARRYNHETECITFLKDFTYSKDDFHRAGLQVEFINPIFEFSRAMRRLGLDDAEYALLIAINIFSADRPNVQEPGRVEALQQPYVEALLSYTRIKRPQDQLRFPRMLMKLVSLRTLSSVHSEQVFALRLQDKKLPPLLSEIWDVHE
Chain of Nuclear receptor subfamily 4 group A member 2 (Homo sapiens) (P43354 whole entry, looked up): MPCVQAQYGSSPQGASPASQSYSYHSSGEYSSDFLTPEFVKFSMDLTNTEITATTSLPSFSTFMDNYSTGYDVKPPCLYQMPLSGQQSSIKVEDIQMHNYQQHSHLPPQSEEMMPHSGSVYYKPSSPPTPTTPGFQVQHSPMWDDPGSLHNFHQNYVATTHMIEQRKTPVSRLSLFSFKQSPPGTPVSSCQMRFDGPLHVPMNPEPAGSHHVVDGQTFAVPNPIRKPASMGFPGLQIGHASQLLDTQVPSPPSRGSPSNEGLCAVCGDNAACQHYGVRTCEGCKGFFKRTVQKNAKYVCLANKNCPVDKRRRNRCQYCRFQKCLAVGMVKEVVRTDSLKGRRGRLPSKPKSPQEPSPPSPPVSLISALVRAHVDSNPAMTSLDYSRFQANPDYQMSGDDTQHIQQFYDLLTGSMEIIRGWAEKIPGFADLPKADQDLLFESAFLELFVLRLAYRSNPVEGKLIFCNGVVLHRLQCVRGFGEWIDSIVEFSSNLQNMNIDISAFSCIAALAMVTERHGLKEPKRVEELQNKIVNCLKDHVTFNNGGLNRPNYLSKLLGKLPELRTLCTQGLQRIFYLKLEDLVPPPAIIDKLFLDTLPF

In the case of `Cc1ccc(N)c(S(=O)(=O)O)c1`, the outcome in assay [1], in assay [2], in [3], in assay [4], in assay [5] and in assay [6] was inactive. The compound was classed as inactive in [7].
On to `Cc1ccc(S(N)(=O)=O)cc1`, for which the compound was classed as inactive in assay [1], in assay [2], in [3], in assay [4], in assay [8] and in assay [5]. Besides, the outcome in assay [7] was inactive.
On to `C[Si](C)(C)O[Si](C)(C)C`, for which the compound was classed as inactive in assay [1], in [2], in assay [3], in assay [8], in assay [5] and in assay [6]. In assay [7], the compound was called inactive.
On to `CN(C)CCOC(C)(c1ccccc1)c1ccccn1` (stereo not drawn), for which the compound was called inactive in [1], in assay [2], in assay [4], in assay [8], in assay [5] and in [7].
With `COc1ccc(CCC(C)=O)cc1`, the outcome in [1], in assay [2], in assay [9], in assay [8], in [5] and in assay [7] was inactive.
With `CCc1cc(C(C)(C)C)c(O)c(C(C)(C)C)c1`, the result in assay [1], in assay [2], in assay [8], in assay [5] and in assay [6] was inactive. Further, the AC50 in assay [10] was 11.4 µM (active); in [7] it was 54 µM (active).
`IC(I)I`: the call in assay [1], in assay [2], in assay [9], in assay [8], in [5] and in assay [6] was inactive. In addition, the compound was called inactive in [7].
On to `Cc1ccc(C)o1`, for which the call in assay [1], in assay [2], in [10], in assay [5], in assay [6] and in [7] was inactive.
As to `CC1C2CC(CC2C2CCCC(O)C2)C1(C)C` (stereo not drawn), the AC50 in assay [1] is 58.4 µM (active); in assay [2] it was 33.4 µM (active). Moreover, the call in assay [4], in assay [8], in assay [5], in [6] and in assay [7] was inactive.
As to `O=C(O)c1ccc(O)cc1`, the call in [1], in [2], in assay [3], in assay [4], in [8] and in assay [5] was inactive. In [7], the compound was classed as inactive.
As to `CCCCCCCCCCCCN1CCCCCC1=O`, the outcome in assay [1], in assay [2], in assay [3], in assay [4], in assay [5] and in assay [6] was inactive. Besides, the compound was called inactive in [7].
Regarding `O=C1c2ccccc2C(=O)c2c(O)ccc(O)c21`, the call in [1], in assay [2], in [3], in [4], in assay [8] and in [10] was inactive. Also, the compound was classed as inactive in [5] and in assay [7].
Regarding `CCCCCCCCCCCCCCCC(=O)OC/C=C(C)/C=C/C=C(C)/C=C/C1=C(C)CCCC1(C)C`, the outcome in assay [1], in assay [2], in [9], in assay [8], in [5] and in assay [6] was inactive.
With `Cc1cc(CCC(=O)OCCOCCOCCOC(=O)CCc2cc(C)c(O)c(C(C)(C)C)c2)cc(C(C)(C)C)c1O`, the compound was called inactive in assay [1], in [2], in assay [3], in assay [4], in assay [8] and in assay [10]. The compound was classed as inactive in assay [5], in assay [6] and in [7].
In the case of `CC1(C)C(=O)N(Cl)C(=O)N1Br`, the call in [1], in assay [2], in assay [3], in assay [8], in assay [10] and in assay [5] was inactive. Moreover, the compound was classed as inactive in [6] and in assay [7].
In the case of `CC(=O)O[C@@H]1CC2CCC1(C)C2(C)C` (stereo partly drawn), the result in assay [1], in assay [2], in assay [3], in assay [8], in assay [10] and in assay [5] was inactive. Also, the compound was called inactive in assay [6] and in [7].
Take `CC1(C)C2=CCCC(C)(C)[C@]23CC[C@H]1C3`: the outcome in [1], in assay [2], in [4], in assay [8], in [10] and in assay [5] was inactive. In assay [7], the compound was called inactive.
Consider `NCC1CCCC(CN)C1` (stereo not drawn), for which the call in assay [1], in assay [9], in assay [3], in assay [4], in assay [8] and in assay [10] was inactive. Further, the compound was called inactive in assay [5] and in assay [6].
With `CSCCC=O`, the result in assay [1], in assay [2], in [4], in [5], in assay [6] and in assay [7] was inactive.
For `CC1(C)COCN1`, the call in assay [1], in assay [2], in [3], in [8], in assay [5] and in assay [6] was inactive. For the same compound, the compound was classed as inactive in [7].
Regarding `C=CC(C)C#N` (stereo not drawn), the result in [1], in assay [2], in assay [4], in assay [8], in assay [10] and in assay [5] was inactive. Further, the compound was called inactive in assay [6] and in [7].
With `O=C1OC(=O)c2c(Cl)c(Cl)c(Cl)c(Cl)c21`, the result in [1], in assay [9], in assay [3], in assay [8], in assay [10] and in assay [5] was inactive. Also, the result in assay [6] and in assay [7] was inactive.
Regarding `C1CCOC1`, the result in [1], in assay [3], in assay [4], in assay [8], in assay [10] and in [5] was inactive. The compound was called inactive in [6] and in assay [7].
Turning to `COc1cc(CCC(C)=O)ccc1O`, the compound was classed as inactive in assay [1], in [9], in [8], in assay [10], in assay [5] and in assay [6]. In addition, the outcome in assay [7] was inactive.
As to `CC(=O)c1c(C)c([N+](=O)[O-])c(C(C)(C)C)c([N+](=O)[O-])c1C`, the result in assay [1], in assay [9], in assay [3], in [4], in [5] and in [6] was inactive. In addition, the compound was called inactive in assay [7]. For the same compound, in assay [10], the concentration at half-maximal activity (AC50) is 10.2 µM (active).
In the case of `CC[N+](C)(CC)CC`, the compound was called inactive in assay [1], in assay [3], in [4], in [5] and in assay [7].
Consider `COc1ccc(OC)c(N=Nc2c(O)ccc3ccccc23)c1`, for which the outcome in assay [1], in assay [9], in assay [3], in assay [4], in assay [10] and in [5] was inactive. Further, the compound was classed as inactive in assay [6] and in [7].
On to `CCCCCc1ccco1`, for which the call in assay [1], in [3], in [8], in assay [5], in assay [6] and in [7] was inactive.
For `CCCCCC(=O)CC`, the call in [1], in assay [3], in assay [4], in assay [5] and in assay [6] was inactive.
Regarding `CN(C)C(=S)SC(=S)N(C)C`, the result in assay [1], in assay [3], in assay [8], in assay [10], in [5] and in assay [6] was inactive.
Take `Cc1c(OCC(F)(F)F)ccnc1CS(=O)c1nc2ccccc2[nH]1` (stereo not drawn): the call in assay [1], in [4], in [8], in assay [5] and in assay [7] was inactive. Besides, the AC50 was 36.7 µM (active) in assay [10] and 128 µM (active) in assay [6].
For `COc1cc([C@@H]2c3cc4c(cc3[C@@H](O[C@@H]3O[C@@H]5CO[C@@H](C)O[C@H]5[C@H](O)[C@H]3O)[C@H]3COC(=O)[C@H]23)OCO4)cc(OC)c1O`, the compound was called inactive in assay [1], in assay [3], in [4], in [5], in assay [6] and in assay [7].
